Some compounds were tested as several samples or in several runs, with calls that do not always agree. Active and inactive are the calls of the source. The calls were made as follows: active = hit-call score of the fitted dose curve at least 0.9, where 1 is the maximum; inactive = score below 0.9.
Tests used:
[1] = ATG_ISRE_CIS: Attagene CIS-FACTORIAL HepG2 Assay for human Interferon Regulatory Factor 1 (IRF1) binding to an Interferon-Stimulated Response Element (ISRE) (AID 2282948); conditions: HepG2 ISRE cis-reporter (Attagene), mRNA transcription readout; actives raise or lower the signal
In short: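 Transiently transfected HepG2 cells carrying cis-element reporter units, dosed 24 hours. Reporter mRNA quantified by RT-PCR, fluorescent primer extension, HpaI digestion and capillary electrophoresis. Bidirectional fitting relative to DMSO.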

[2] = ATG_M_32_CIS: Attagene CIS-FACTORIAL HepG2 Assay for M32 Transcription Factor (Internal Marker) (AID 2282949); conditions: HepG2 Attagene cis-factorial M32 reporter, mRNA; actives raise or lower the signal;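 also: background control marker of the multiplexed CIS panel rather than a real target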
In short: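 HepG2 cells transiently transfected with multiplexed cis-regulated reporter units, dosed 24 h. Reporter mRNA quantified by RT-PCR, 6-FAM labelling, HpaI digestion and capillary electrophoresis; bidirectional fit vs DMSO.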

[3] = ATG_M_06_CIS: Attagene CIS-FACTORIAL HepG2 Assay for M06 Transcription Factor (Internal Marker) (AID 2282950); conditions: HepG2 Attagene CIS-FACTORIAL M06 internal marker reporter; actives raise or lower the signal
In short: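 Measured 24 h post-dosing in transiently transfected HepG2 cells, this internal-marker endpoint reports reporter mRNA via RT-PCR with fluorescent primer extension and capillary electrophoresis. DMSO served as negative control and baseline for bidirectional fitting.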

[4] = biological target: Hypoxia-inducible factor 1-alpha (Homo sapiens) (UniProt Q16665); assay: ATG_HIF1a_CIS: Attagene CIS-FACTORIAL HepG2 Assay for human Hypoxia Inducible Factor 1 (HIF1A) (AID 2282951); conditions: HepG2 Attagene cis-factorial HIF1a reporter transcription; actives raise or lower the signal
In short: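 Activity is fitted in both directions relative to DMSO. Reporter transcripts are read by RT-PCR, fluorescent primer extension and capillary electrophoresis after 24 h chemical treatment. The cells are HepG2 carrying transiently transfected cis-element-driven reporter units responding to endogenous factors.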

[5] = biological target: Hepatocyte nuclear factor 6 (Homo sapiens) (UniProt Q9UBC0); assay: ATG_HNF6_CIS: Attagene CIS-FACTORIAL HepG2 Assay for human Hepatocyte Nuclear Factor 6 (HNF6) (AID 2282952); conditions: HepG2 Attagene cis-factorial HNF6 reporter transcription; actives raise or lower the signal
In short: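 Transiently transfected HepG2 cells expressing cis-regulated reporter transcription units were exposed to chemical for 24 h in a 24-well format. Reporter transcript abundance was determined by fluorescence capillary electrophoresis.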

[6] = ATG_MRE_CIS: Attagene CIS-FACTORIAL HepG2 Assay for human Metal Responsive Element (MRE) (AID 2282954); conditions: HepG2 MRE cis-reporter transcription, Attagene multiplex; actives raise or lower the signal
In short: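 Transient MRTU transfection of HepG2 (FuGene 6); 24 h dosing; total RNA → oligo(dT) RT, PCR, 6-FAM primer extension, HpaI cut, CE. Bidirectional fit vs DMSO.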

[7] = biological target: Paired box protein Pax-6 (Homo sapiens) (UniProt P26367); assay: ATG_Pax6_CIS: Attagene CIS-FACTORIAL HepG2 Assay for human Paired Box 6 (PAX6) (AID 2282956); conditions: HepG2 CIS-FACTORIAL PAX6 reporter transcription, RNA readout; actives raise or lower the signal
In short: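 HepG2 cells transiently transfected with cis-promoter-driven multiplexed reporter units sensing endogenous transcription factor activity; 24 h chemical exposure. Reporter mRNA quantified by RT-PCR, 6-FAM labelling, HpaI digestion and capillary electrophoresis; bidirectional fit versus DMSO baseline.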

[8] = ATG_PXRE_CIS: Attagene CIS-FACTORIAL HepG2 Assay for human Pregnane X Receptor Element (PXRE) (AID 2282957); conditions: HepG2 Attagene CIS-FACTORIAL PXRE reporter, mRNA; actives raise or lower the signal
In short: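 Cis-element reporter mRNA in human hepatoma HepG2 cells is measured 24 h post-dosing by RT-PCR, primer-extension labeling and capillary electrophoresis; gain or loss of signal is fitted relative to DMSO.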

[9] = ATG_PPRE_CIS: Attagene CIS-FACTORIAL HepG2 Assay for human Peroxisome Proliferator-activated Response Element (PPRE) (AID 2282958); conditions: HepG2 PPRE cis-element reporter, Attagene transcription factor profiling; actives raise or lower the signal
In short: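 Endogenous PPRE-driven transcription is measured in HepG2 cells carrying transfected multi-reporter constructs. Reporter transcripts are quantified by RT-PCR, HpaI digestion and capillary electrophoresis 24 h after dosing. DMSO baseline, bidirectional fit.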

[10] = ATG_RORE_CIS: Attagene CIS-FACTORIAL HepG2 Assay for human RAR-related Orphan Receptor Element (RORE) (AID 2282959); conditions: HepG2 Attagene cis-factorial RORE reporter, mRNA; actives raise or lower the signal
In short: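 RORE reporter transcripts reflecting endogenous factor activity were read after 24 h compound exposure of transfected HepG2 cells, using reverse transcription, PCR, fluorescent labelling and capillary electrophoresis sizing. Gain or loss fitted against DMSO.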

[11] = ATG_Sox_CIS: Attagene CIS-FACTORIAL HepG2 Assay for human SRY-box transcription factor (SOX) (AID 2282960); conditions: HepG2 Attagene cis-factorial SOX reporter, mRNA; actives raise or lower the signal
In short: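 Reporter transcripts, measured by RT-PCR and capillary electrophoresis of labelled fragments, report endogenous SOX transcription factor activity. Transiently transfected human HepG2 cells receive chemical for 24 h; changes in either direction are fitted relative to DMSO.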

[12] = biological target: Transcription factor Sp1 (Homo sapiens) (UniProt P08047); assay: ATG_Sp1_CIS: Attagene CIS-FACTORIAL HepG2 Assay for human Specificity Protein 1 (Sp1) (AID 2282961); conditions: HepG2 Sp1 cis-reporter transcription, actives raise or lower the signal
In short: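 Read-out is reporter transcript level, measured by RT-PCR and fluorescent capillary electrophoresis after 24 h chemical treatment. System: transiently transfected HepG2 cells reporting endogenous transcription factor activity; gain or loss fitted against DMSO baseline.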

[13] = ATG_SREBP_CIS: Attagene CIS-FACTORIAL HepG2 Assay for human Sterol Regulatory Element Binding (SREBP) (AID 2282962); conditions: HepG2 Attagene cis-factorial SREBP reporter, mRNA; actives raise or lower the signal
In short: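 HepG2 cells transiently transfected with multiplexed cis-promoter reporter units sensing endogenous transcription factors; reporter mRNA measured 24 h after dosing by RT-PCR, 6-FAM labeling, HpaI digestion and capillary electrophoresis. Bidirectional fit versus DMSO.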

[14] = biological target: Signal transducer and activator of transcription 3 (Homo sapiens) (UniProt P40763); assay: ATG_STAT3_CIS: Attagene CIS-FACTORIAL HepG2 Assay for human Signal Transducer and Activator of Transcription 3 (STAT3) (AID 2282963); conditions: HepG2, Attagene cis-factorial STAT3 reporter transcription; actives raise or lower the signal
In short: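 Endogenous STAT3-responsive cis-element activity was read in transiently transfected HepG2 cells after 24 h treatment. Reporter transcripts were quantified via RT-PCR and capillary electrophoresis, with DMSO as negative control and bidirectional curve fitting.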

[15] = ATG_TA_CIS: Attagene CIS-FACTORIAL HepG2 Assay for human TA Basal Promoter (AID 2282964); conditions: HepG2 Attagene CIS-factorial TA basal promoter reporter; actives raise or lower the signal
In short: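 Cis-factorial format in HepG2: reporters report endogenous factors, not chimeric Gal4 fusions. After 24 h treatment, reporter transcripts were measured by RT-PCR-capillary electrophoresis fluorescence, analysed bidirectionally versus DMSO.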

[16] = ATG_TCF_b_cat_CIS: Attagene CIS-FACTORIAL HepG2 Assay for human T-Cell-Factor with beta-catenin (TCF/b-cat) (AID 2282965); conditions: HepG2 TCF/beta-catenin cis-reporter transcription, actives raise or lower the signal
In short: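 Measured: reporter mRNA in HepG2 transiently transfected with cis-promoter reporter units, 24 h after chemical addition. Fitting was bidirectional, DMSO as negative control.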

[17] = ATG_TAL_CIS: Attagene CIS-FACTORIAL HepG2 Assay for human TAL Basal Promoter (AID 2282966); conditions: HepG2 Attagene cis-factorial TAL promoter reporter; actives raise or lower the signal;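 also: background control endpoint measuring basal TAL promoter reporter mRNA not a specific factor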
In short: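 In this cell-based multiplex, HepG2 liver cells bearing cis-promoter reporter constructs are dosed for 24 hours. Total RNA is reverse-transcribed and amplified, labelled fragments are sized by capillary electrophoresis, and signal changes are fitted bidirectionally versus DMSO.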

[18] = ATG_TGFb_CIS: Attagene CIS-FACTORIAL HepG2 Assay for human Transforming Growth Factor (TGF) (AID 2282967); conditions: HepG2 Attagene CIS TGFb reporter, mRNA transcription; actives raise or lower the signal
In short: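 Multiplexed cis-reporter HepG2 system, 24 h treatment; mRNA induction read by fluorescence after RT-PCR and CE; DMSO negative control, bidirectional curve fitting.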

[19] = biological target: Heat shock factor protein 1 (Homo sapiens) (UniProt Q00613); assay: ATG_HSE_CIS: Attagene CIS-FACTORIAL HepG2 Assay for human Heat Shock Transcription Factor 1 (HSE) (AID 2282953); conditions: HepG2 HSE cis-reporter, Attagene RNA transcription; actives raise or lower the signal
In short: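 Reporter mRNA induction in HepG2 is measured 24 h after dosing, using transiently transfected multiplexed cis-regulated reporter units. Signal comes from capillary electrophoresis of labelled RT-PCR products, with DMSO as negative control.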

[20] = ATG_PBREM_CIS: Attagene CIS-FACTORIAL HepG2 Assay for human Phenobarbital-responsive Enhancer Module (PBREM) (AID 2282955); conditions: HepG2 PBREM cis-reporter, Attagene multiplexed transcription; actives raise or lower the signal
In short: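 Endogenous transcription factor activity was read from reporter transcripts in transiently transfected human HepG2 liver cells after 24 h dosing. RT-PCR products were fluorescently labelled, HpaI-cut and sized by capillary electrophoresis; activity fitted bidirectionally against DMSO baseline.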

Transcription factor Sp1 (Homo sapiens), sequence (P08047 whole entry, looked up): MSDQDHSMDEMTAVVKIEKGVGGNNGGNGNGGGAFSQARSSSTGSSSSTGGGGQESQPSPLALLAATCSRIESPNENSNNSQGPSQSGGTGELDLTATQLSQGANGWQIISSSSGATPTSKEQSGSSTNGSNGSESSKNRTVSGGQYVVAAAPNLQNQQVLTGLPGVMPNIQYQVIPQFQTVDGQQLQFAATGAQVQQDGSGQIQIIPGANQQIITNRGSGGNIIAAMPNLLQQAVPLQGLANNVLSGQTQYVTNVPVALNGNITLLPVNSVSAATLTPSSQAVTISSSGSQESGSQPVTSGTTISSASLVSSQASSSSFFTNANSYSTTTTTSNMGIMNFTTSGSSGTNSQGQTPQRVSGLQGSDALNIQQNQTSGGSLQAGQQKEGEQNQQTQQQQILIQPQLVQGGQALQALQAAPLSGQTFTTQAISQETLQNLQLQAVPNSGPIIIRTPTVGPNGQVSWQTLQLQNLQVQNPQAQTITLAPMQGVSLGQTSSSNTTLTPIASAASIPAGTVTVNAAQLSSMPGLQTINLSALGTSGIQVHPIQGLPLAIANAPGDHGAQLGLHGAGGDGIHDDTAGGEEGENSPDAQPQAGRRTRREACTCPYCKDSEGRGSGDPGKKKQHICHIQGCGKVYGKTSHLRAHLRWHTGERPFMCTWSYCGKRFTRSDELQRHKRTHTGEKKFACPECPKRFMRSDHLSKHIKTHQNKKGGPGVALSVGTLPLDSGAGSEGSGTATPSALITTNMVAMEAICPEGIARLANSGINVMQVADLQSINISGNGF
Paired box protein Pax-6 (Homo sapiens), sequence (P26367 whole entry, looked up): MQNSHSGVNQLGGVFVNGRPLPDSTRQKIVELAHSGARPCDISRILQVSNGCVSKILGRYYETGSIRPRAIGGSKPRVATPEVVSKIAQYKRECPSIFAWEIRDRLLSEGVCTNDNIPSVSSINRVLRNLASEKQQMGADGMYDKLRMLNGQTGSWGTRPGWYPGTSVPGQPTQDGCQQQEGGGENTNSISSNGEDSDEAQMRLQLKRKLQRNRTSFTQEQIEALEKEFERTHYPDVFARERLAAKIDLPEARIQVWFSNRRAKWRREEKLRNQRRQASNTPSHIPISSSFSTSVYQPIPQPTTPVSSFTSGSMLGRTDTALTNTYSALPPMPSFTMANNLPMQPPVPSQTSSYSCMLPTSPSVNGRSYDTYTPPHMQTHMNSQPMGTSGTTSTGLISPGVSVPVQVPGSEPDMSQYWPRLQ
Hypoxia-inducible factor 1-alpha (Homo sapiens), sequence (Q16665 whole entry, looked up): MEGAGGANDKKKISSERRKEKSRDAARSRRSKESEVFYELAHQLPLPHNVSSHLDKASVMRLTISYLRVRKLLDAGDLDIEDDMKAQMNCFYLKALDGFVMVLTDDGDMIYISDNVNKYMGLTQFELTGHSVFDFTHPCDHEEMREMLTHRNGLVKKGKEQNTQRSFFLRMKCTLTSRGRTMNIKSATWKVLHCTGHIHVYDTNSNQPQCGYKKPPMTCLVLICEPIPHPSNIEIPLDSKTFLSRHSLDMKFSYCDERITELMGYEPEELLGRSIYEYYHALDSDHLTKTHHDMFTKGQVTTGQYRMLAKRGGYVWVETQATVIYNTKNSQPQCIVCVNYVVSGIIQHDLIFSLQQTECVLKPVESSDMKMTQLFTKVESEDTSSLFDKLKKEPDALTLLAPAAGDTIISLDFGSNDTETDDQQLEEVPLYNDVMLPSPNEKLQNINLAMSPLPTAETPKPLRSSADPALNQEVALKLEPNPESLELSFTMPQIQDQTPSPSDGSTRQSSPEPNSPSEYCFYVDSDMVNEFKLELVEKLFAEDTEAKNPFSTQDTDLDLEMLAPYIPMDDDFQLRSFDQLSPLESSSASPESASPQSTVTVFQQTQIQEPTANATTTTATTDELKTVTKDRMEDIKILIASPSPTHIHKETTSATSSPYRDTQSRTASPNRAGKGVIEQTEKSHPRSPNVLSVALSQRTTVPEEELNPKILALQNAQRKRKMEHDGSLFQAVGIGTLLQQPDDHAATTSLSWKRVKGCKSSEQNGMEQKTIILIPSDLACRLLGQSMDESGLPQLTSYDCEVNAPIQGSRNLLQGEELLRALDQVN
Signal transducer and activator of transcription 3 (Homo sapiens), sequence (P40763 whole entry, looked up): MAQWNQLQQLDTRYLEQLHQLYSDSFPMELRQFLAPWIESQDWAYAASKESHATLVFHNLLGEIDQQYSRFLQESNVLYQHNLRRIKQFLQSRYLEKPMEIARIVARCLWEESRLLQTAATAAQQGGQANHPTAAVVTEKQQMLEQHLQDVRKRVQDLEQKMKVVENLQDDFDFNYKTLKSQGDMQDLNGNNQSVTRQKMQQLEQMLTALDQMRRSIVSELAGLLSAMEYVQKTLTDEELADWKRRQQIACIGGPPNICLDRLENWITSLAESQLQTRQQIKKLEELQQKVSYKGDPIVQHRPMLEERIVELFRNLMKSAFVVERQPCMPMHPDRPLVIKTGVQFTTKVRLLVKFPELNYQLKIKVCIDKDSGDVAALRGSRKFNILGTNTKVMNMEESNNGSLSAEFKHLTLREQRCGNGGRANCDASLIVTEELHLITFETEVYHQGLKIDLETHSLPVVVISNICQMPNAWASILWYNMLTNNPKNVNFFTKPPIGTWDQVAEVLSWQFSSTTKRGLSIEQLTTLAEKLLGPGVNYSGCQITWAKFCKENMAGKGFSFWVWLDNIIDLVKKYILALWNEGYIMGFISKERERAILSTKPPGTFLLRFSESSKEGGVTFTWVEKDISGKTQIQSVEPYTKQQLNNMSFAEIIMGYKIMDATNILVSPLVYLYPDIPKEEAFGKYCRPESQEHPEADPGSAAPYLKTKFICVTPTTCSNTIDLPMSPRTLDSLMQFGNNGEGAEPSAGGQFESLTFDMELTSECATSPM
Hepatocyte nuclear factor 6 (Homo sapiens), sequence (Q9UBC0 whole entry, looked up): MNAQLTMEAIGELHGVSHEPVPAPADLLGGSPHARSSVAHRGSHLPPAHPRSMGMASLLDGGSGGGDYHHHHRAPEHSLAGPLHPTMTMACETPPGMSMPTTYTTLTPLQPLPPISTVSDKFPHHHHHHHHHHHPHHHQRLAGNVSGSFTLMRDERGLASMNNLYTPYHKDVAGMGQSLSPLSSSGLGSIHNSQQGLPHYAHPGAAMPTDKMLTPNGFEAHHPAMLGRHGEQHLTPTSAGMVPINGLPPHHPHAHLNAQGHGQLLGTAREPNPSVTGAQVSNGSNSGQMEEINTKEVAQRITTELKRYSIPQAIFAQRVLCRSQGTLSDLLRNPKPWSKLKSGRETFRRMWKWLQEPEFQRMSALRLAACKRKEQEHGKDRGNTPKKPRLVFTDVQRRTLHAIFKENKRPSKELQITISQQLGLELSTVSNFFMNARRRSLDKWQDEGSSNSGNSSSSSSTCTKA
Heat shock factor protein 1 (Homo sapiens), sequence (Q00613 whole entry, looked up): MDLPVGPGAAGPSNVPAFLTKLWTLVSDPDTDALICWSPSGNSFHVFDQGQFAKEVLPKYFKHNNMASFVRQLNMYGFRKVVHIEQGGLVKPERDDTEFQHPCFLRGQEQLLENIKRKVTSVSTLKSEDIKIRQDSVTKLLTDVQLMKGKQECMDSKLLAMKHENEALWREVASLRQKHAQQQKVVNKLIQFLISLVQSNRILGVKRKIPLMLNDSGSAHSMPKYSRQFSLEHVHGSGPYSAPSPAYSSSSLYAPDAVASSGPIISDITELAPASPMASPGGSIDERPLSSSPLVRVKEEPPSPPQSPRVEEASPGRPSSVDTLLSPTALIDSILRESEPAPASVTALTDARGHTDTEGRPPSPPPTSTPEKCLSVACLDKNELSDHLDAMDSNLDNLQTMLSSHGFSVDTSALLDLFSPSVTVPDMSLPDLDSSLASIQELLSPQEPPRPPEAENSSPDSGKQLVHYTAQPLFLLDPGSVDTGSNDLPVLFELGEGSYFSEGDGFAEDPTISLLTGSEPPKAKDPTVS

SMILES: O=C1NS(=O)(=O)c2ccccc21
- outcome [1]: inactive
- outcome [2]: inactive
- outcome [3]: inactive
- outcome [4]: inactive
- outcome [5]: inactive
- outcome [6]: inactive
- outcome [7]: inactive
- AC50 [8]: 55.9 µM (active)
- outcome [8]: inactive
- outcome [9]: inactive
- outcome [10]: inactive
- outcome [11]: inactive
- outcome [12]: inactive
- outcome [13]: inactive
- outcome [14]: inactive
- outcome [15]: inactive
- outcome [16]: inactive
- outcome [17]: inactive
- outcome [18]: inactive

SMILES: Cn1sccc1=O
- AC50 [1]: 163 µM (active)
- outcome [2]: inactive
- outcome [3]: inactive
- outcome [4]: inactive
- AC50 [19]: 161 µM (active)
- AC50 [6]: 163 µM (active)
- outcome [20]: inactive
- AC50 [7]: 159 µM (active)
- AC50 [8]: 142 µM (active)
- outcome [9]: inactive
- outcome [10]: inactive
- AC50 [12]: 153 µM (active)
- AC50 [13]: 161 µM (active)
- outcome [14]: inactive
- outcome [15]: inactive
- AC50 [16]: 92.9 µM (active)
- outcome [17]: inactive
- outcome [18]: inactive

— PubChem BioAssay (EPA / NIEHS)
